# From PubChem BioAssay AID1745847 (National Center for Advancing Translational Sciences (NCATS), 2022)
# About 670 (32%) of roughly 2,100 compounds were called active. About 50% were inconclusive and are not listed. Calls follow the shape of the dose curve; as a rule, active = well fitted inhibition curve with a large enough effect; inconclusive = small, poorly fitted or top-dose-only effect; inactive = no such curve, though single readings can be large or run the other way. The list shows a part of the results.
# Test: CMV-Luciferase Counterscreen for Inhibitors of ATXN expression; also: nearly all actives have a fitted effect of over 55% in size
# Details: HEK-293 CMV-luciferase reporter, luminescence, 24 h; series mostly up to 57.5 µM
# Source text: PI: Daniel Scoles Ph.D. University of Utah School of Medicine, Salt Lake City, Utah MLPCN Grant: NS073009 Spinocerebellar ataxia type 2 (SCA2) is a multisystem neurodegenerative disease caused by a dominantly acting mutation leading to expansion of a polyQ domain in the ataxin-2 protein (ATXN2). SCA2 patients develop progressive ataxia and later lose function in other neuronal systems. Prominent parkinsonian signs develop in some patients. Like many neurodegenerative disorders, no symptomatic or disease-modifying treatments are known. The primary objective of the proposed research is to identify compounds inhibiting ATXN2 expression and to test them for efficacy in SCA2 mouse models. We have developed a cell-based assay paired with an in vivo mouse model using identical luciferase expression constructs. This approach takes advantage of an ATXN2-luciferase transgene, with the luciferase gene flanked by the upstream and downstream portions of the ATXN2 gene. Here we describe a 5-7 dose quantitative high thoroughput screen (qHTS) for compounds lowering ATXN2 expression. We screened the NIH Molecular Libraries Small Molecule Repository (MLSMR) and NCGC's mechanistically annotated (MIPE) and drug repurposing (NPC) collections of compounds for lowering expression of an ATXN2-luciferase reporter in HEK-293 cells. The assay is a multiplexed cell viability assay to ensure target reduction in the absence of cytotoxicity. Secondary qHTS assays included a CMV-luciferase reporter expressed in HEK-293 cells as well as a biochemical assay using recombinant luciferase to detect inhibitors of the reporter enzyme. Compounds that inhibit ATXN2 expression but is not cytotoxic were selected for confirmatory and secondary screens.
# PROTOCOL TABLE (as described by Inglese J, Shamu CE and Guy RK. 2007) SEQUENCE No. (e.g., 1, 2, 3, etc.); PARAMETER (e.g., Cells, Incubation, Reagent, etc.); VALUE; DESCRIPTION. 1; Cells; 4 uL; white, solid bottom, 1536-well Greiner assay plate. 2; Incubation; 2 hr; 37 degree C in 5% humidified CO2. 3; Compounds; 23 nL; Kalypsis pintool (Wako USA) equipped with a 1536-well pin head. 4; Incubation; 24 hr; 37 degree C in 5% humidfified CO2. 5; Reagent; 1 uL; Gly-Phe-7-Amino-4-trifluoromethylcoumarin. 6; Incubation; 30 min; 37 degree C in 5% humidfified CO2. 7; Detection; Fluorescence; Viewlux plate reader (PerkinElmer). 8; Reagent; 3 uL; SteadyGlo luciferase solution (Promega). 9; Incubation; 5 min; room temperature. 10; Detection; Luminescence; ViewLux plate reader (PerkinElmer). NOTES (numbers refer to Sequence numbers above) 1. HEK-293 cells expressing CMV-luciferase reporter (designated as SC cells) were suspended in phenol-red free DMEM and dispensed in assay plates using a Multidrop Combi dispenser (Thermo Fisher Scientific). 2. Assay plates were incubated. Evaporation was prevented by covering assay plates with metal lids containing holes to allow gas diffusion. 3. Compounds were added in a dose response manner with the final concentrations of 57, 11.4, 2.28, 0.46, 0.091, 0.018, 0.0037 uM. Vehicle-only plates, with DMSO being pin-transferred to columns 5-48, were inserted uniformly at the beginning and the end of each library to monitor and record any shifts in assay performance. 5. 125 uM Gly-Phe-7-Amino-4-trifluoromethylcoumarin (MP Biomedicals) working concentration was used at a final concentration of 25 uM. 7. To assess cell viability; the assay plates were read using the ViewLux high-throughput CCD imager (PerkinElmer), wherein single end-point fluorescence measurement was acquired (excitation 405/10; emission 540/25 nm). 8. Detection reagent SteadyGlo Luciferase (Promega) was added to the assay plate. 10. Luminescence is then measured on the ViewLux imager equipped with a clear emission filter using a 2 sec exposure. […]
# % is scaled to controls: 0 for no effect and ±100 for the full control effect; potency is read from the fitted curve at half-maximal effect.
SMILES,"activity change, negative = inhibition",Potency
O=C(Nc1nnc(C2CC2)o1)c1ccc(S(=O)(=O)N2CCCc3ccccc32)cc1,–,7.08 µM (active)
CCC(C)n1cnc2c(c1=O)c1nc3ccccc3nc1n2-c1ccc2c(c1)OCCO2 (centres undefined),–,inactive
CCCC(=O)NC(c1ccc(OC)cc1)c1ccc2cccnc2c1O (centres undefined),–,3.16 µM (active)
CCc1ccc(NC(=O)COc2ccc(/C=C(/C#N)c3nc4ccccc4[nH]3)cc2OC)cc1,–,3.55 µM (active)
Cc1ccc(S(=O)(=O)N2CCc3ccccc3CC2)cc1,–,0.794 µM (active)
Oc1cccc(C(O)CNCc2ccc(-c3ccccc3)cc2)c1 (centres undefined),–,inactive
COc1ccc(F)cc1-c1cc(NC=O)c2ncc(-c3cccc(C(=O)N(C)C)c3)n2c1,-8.79% [at 11.4 µM] (inactive),–
O=c1cc(N2CCN(c3ccccc3)CC2)[nH]c(=O)n1C1CCCCC1,–,inactive
COc1cccc(NC(=O)CSc2nc3ncc(Br)cc3[nH]2)c1,193% [at 11.4 µM] (inactive),–
Nc1c2ccccc2nc2ccccc12,–,4.47 µM (active)
COC(=O)Cc1[nH]n(-c2nc3ccccc3s2)c(=O)c1C(C)=Nc1ccc(C)cc1,–,0.501 µM (active)
CN1CCN(c2ccc(S(=O)(=O)N3CCCCC3)cc2NC(=O)/C=C/c2ccc(Cl)c([N+](=O)[O-])c2)CC1,-27% [at 11.4 µM] (inactive),–
Cc1ccc(C(=O)N/C(=C/c2ccc(-c3ccc([N+](=O)[O-])cc3)o2)C(=O)NCCCN(C)C)cc1,–,inactive
FC(F)(F)c1ccc(N2CCN(c3cc(-c4ccccc4)nc4ncnn34)CC2)nc1,–,1.58 µM (active)
Cc1cccc(/C=N/NC(=O)c2cccc(Cl)c2)n1,-14.3% [at 11.4 µM] (inactive),–
O=C(c1ccoc1)N1CCN(c2cc(-c3cccnc3)nc3cc(-c4cccc(Cl)c4)nn23)CC1,–,28.2 µM (active)
CCOC(=O)N1CCN(c2ncnc3c2[nH]c2ccc(F)cc23)CC1,–,3.55 µM (active)
O=C(Nc1cccc2c1CCCC2)c1cc([N+](=O)[O-])ccc1Cl,–,6.31 µM (active)
COCc1ccc(CN2CCC(C(=O)Nc3cccc(-c4cccc(Cl)c4)c3)CC2)o1,–,14.1 µM (active)
O=c1cnnc(N/N=C/c2ccccn2)[nH]1,–,1.41 µM (active)
COC(=O)c1c(NC(=O)/C=C/C(=O)O)sc(C)c1-c1ccc(C(C)C)cc1,–,14.1 µM (active)
O=C(C1CCC(CNS(=O)(=O)c2cccs2)CC1)N1CCN(c2ccc(F)cc2)CC1 (centres undefined),–,4.47 µM (active)

SMILES,"activity change, negative = inhibition",Potency
CN(C)CCNC(=O)c1cccc2nc3cccc(F)c3nc12,–,10 µM (active)
COc1cccc2c1C(=N)c1c(O)c3c(c(O)c1C2=O)CC(O)(C(C)=O)CC3OC1CC(N)C(O)C(C)O1 (centres undefined),–,0.282 µM (active)
CN(C)C(=O)c1cccc(-c2cnc3c(NC=O)cc(-c4ccccc4N(C)C)cn23)c1,-27.7% [at 11.4 µM] (inactive),–
Cc1ccc(C2CC(=O)Nc3c2ccc2ccccc32)cc1[N+](=O)[O-] (centres undefined),–,17.8 µM (active)
COc1ccc(CCNC(=O)c2cc(-c3cc(C)cc(C)c3O)n[nH]2)cc1OC,–,20 µM (active)
CN(C)CCNc1ncnc2c1sc1nc(N3CCCC3)c3c(c12)CC(C)(C)OC3,–,inactive
Oc1ccc(N2CCN(c3ccnc4cc(Cl)ccc34)CC2)cc1,–,11.2 µM (active)
CCN(Cc1ccccc1)S(=O)(=O)c1ccc(C(=O)Nc2nnc(C3CC3)o2)cc1,–,2.24 µM (active)
C/C(=N\NC(=O)Cc1ccc(Cl)cc1)c1ccccc1O,–,11.2 µM (active)
Cc1ccc(Cl)cc1N1CCN(C(=O)CCS(=O)(=O)c2ccc3c(c2)NC(=O)CO3)CC1,–,14.1 µM (active)
CC(C)NC1CCC(Nc2ccnc3cc(Cl)ccc23)CC1 (centres undefined),–,17.8 µM (active)
CN(C)CCNC(=O)c1cccc2[nH]c(-c3ccncc3)nc12,-19.8% [at 11.4 µM] (inactive),–
CCOC(=O)c1sc2nc(CSc3ccccc3)nc(NCCN(C)C)c2c1C,–,inactive
O=C(NC1CCN(Cc2ccccc2)CC1)c1cccc(S(=O)(=O)Nc2ccc(SC(F)F)cc2)c1,–,14.1 µM (active)
Cc1cc(C)c2c(CC(=O)Nc3ccc(Cl)cn3)coc2c1,21.1% [at 11.4 µM] (inactive),–
COc1ccc(C2CC(c3cccc(C(F)(F)F)c3)=NN2c2ccc(S(N)(=O)=O)cc2)cc1 (centres undefined),-28.1% [at 11.4 µM] (inactive),–
S=C(NCc1cccnc1)Nc1ccc(Oc2ccc(Cl)cc2)cc1,–,10 µM (active)
Cc1ccc(/C=C2\SC(=S)N(CCCC(=O)Nc3cccnc3)C2=O)cc1,–,3.98 µM (active)
O=c1nc(N/N=C/c2ccccn2)cn[nH]1,–,14.1 µM (active)
O=C(/C=C/c1ccccc1Cl)c1ccccc(=O)c1O,–,inactive
Cc1ccc(C(=O)NNC(=O)CCCN2C(=O)/C(=C/c3ccccc3Cl)SC2=S)cc1,–,11.2 µM (active)
O=C(Nc1ccc(F)cc1)Nc1cc(OCC(F)(F)F)cc(OCC(F)(F)F)c1,–,3.98 µM (active)
